Values joined by “and” are separate entries in the source; they are usually repeats but may differ in a detail not shown here. Identical values can stand only once. Results filed as inconclusive are left out. Active and inactive are the calls of the source. Unless noted, the call rests on the fitted dose curve; in most records, active means well fitted curve in the direction sought with a large enough effect; inconclusive means small, poorly fitted or top-dose-only effect, or another doubt; inactive means no such curve, though single readings can be large; an effect the other way counts as inactive or inconclusive. Where a SMILES comes first, the peptide text is derived from it.

In experiment [1] the test system is Zika virus NS2B-NS3 protease. Description: Primary screen GU AMC qHTS for Zika virus inhibitors (AID 1347154).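 Further: 0% = no-inhibitor control and -100% = no-enzyme control; nearly all actives have a fitted effect of over 70% in size.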 In outline:
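Fluorogenic AMC-substrate cleavage by noncovalent NS2B-NS3 protease complex (25 nM, pH 8.0 Tris buffer with Tween 20) followed for 15 minutes at room temperature (~20% conversion). Percent inhibition from ex340/em450 signal change, fitted by 4-parameter Hill equation.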
In general terms: Quantitative high-throughput screening tests each substance at several concentrations.

Experiment [2] in a line: Primary qHTS for small molecule stabilizers of the endoplasmic reticulum resident proteome: Secreted ER Calcium Modulated Protein (SERCaMP) assay (AID 1508630). Further: on the % scale 0 is the no-effect control and ±100 the full control effect. In outline:
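The SH-SY5Y reporter protocol was run at 3 concentrations up to 38.3 uM (primary) or 11 concentrations (follow-up): 16 h compound, 100 nM thapsigargin for 4 h, then extracellular luciferase luminescence.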

Experiment [3] can be described thus: AP1 Signaling Pathway (AID 357; active means well fitted curve in either direction with a large enough effect, not every such curve was filed as active;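 further: ME-180 reporter cells stimulated with EGF at its EC50 level; on the % scale 0 is the no-effect control and ±100 the full control effect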). In a few lines: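 AP-1-bla ME-180 cells, Opti-MEM + 0.5% dialyzed FBS, plated overnight 37 °C. Cpd titration + EC50 EGF, 5 h 37 °C. CCF4 2.5 h RT; ex 405, em 460/530 ratio → %activity, AC50.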
Experiment [4] deals with Cytochrome P450 1A2 (Homo sapiens) (UniProt P05177). Description: p450-cyp1a2 (AID 410; calls by dose curve;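 further: -100% = full effect of reference inhibitor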). In a few lines: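 20nM CYP1A2, 100uM Luciferin-ME (=Km), 100mM KPO4; cpd 10 min RT; +NADPH regen, 60 min RT; stop/detect 20 min; luminescence. Normalized to furafylline 57 uM = full inhibition.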
Chain of Cytochrome P450 1A2 (Homo sapiens) (P05177 whole entry, looked up): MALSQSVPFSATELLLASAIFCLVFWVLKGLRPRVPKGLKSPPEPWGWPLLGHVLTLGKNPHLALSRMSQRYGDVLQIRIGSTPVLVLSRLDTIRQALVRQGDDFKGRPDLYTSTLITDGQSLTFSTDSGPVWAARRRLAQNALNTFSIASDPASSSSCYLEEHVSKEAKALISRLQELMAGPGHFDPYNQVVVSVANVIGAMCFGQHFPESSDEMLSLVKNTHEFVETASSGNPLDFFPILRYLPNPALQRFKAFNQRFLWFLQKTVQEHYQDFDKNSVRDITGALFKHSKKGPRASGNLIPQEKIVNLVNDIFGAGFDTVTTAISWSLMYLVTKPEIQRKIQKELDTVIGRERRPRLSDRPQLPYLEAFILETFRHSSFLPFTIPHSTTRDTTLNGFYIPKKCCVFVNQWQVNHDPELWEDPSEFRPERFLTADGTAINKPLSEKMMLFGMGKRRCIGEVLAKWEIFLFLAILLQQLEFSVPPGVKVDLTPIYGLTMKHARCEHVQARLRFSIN
Experiment [5] is described as follows: Stat Signaling Pathway (AID 446; active means well fitted curve in either direction with a large enough effect, not every such curve was filed as active;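 further: ME-180 cervical cancer cells given 40 pM IL-6 alongside compound; SIE-controlled beta-lactamase reporter measured as 460/530 nm FRET emission ratio; on the % scale 0 is the no-effect control and ±100 the full control effect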). In outline:
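Normalization used AC90 stimulation (300 pM IL-6) and AC90 inhibition (125 nM pan-JAK inhibitor at 40 pM IL-6). The underlying signal is SIE-driven beta-lactamase in ME-180 cells after 5 h IL-6 exposure with compound.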

Experiment [6] has as its target Mitogen-activated protein kinase 10 (Mus musculus) (UniProt Q61831). Briefly: JNK3 AlphaScreen Assay (AID 530; active means well fitted curve in either direction with a large enough effect, not every such curve was filed as active;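 further: kinase came from lysate of stimulated human HepG2 cells; signal reports phosphorylation of biotinylated GST-cJun 1-79 at Ser73 with 10 µM ATP; on the % scale 0 is the no-effect control and ±100 the full control effect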). In outline:
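Kinase buffer: 20 mM Tris-HCl pH 7.6, 10 mM MgCl2, 1 mM DTT, 0.1 mM Na3VO4, 0.01% Tween-20; ATP 10 uM. Substrate biotin-GST-cJun(1-79), enzyme from activated HepG2 lysates. Detection by Ser73 phospho-antibody AlphaScreen.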
On the technique in general: Bead proximity is the source of the signal in Alpha formats.

The target of experiment [7] is 3',5'-cyclic-AMP phosphodiesterase 4B (Homo sapiens) (UniProt Q07343). Briefly: qHTS Assay for Inhibitors of PDE-IV (AID 607; active means well fitted activation curve with a large enough effect in the main read-out, with a control signal flat, not every such curve was filed as active; further: % of control where 0% means no effect). In a few lines:
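HEK293 ACTOne cells with CNG channel (1000/well), endogenous PDE4; membrane potential dye, compounds up to 22.9 uM final. Fluorescence Ex 535/Em 590; RO 20-1724 (100 uM final) as reference.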

In experiment [8] the target is Cytochrome P450 3A4 (Homo sapiens) (UniProt P08684). Briefly: qHTS Assay for Activators of Cytochrome P450 3A4 (AID 885). Further: nearly all actives have a fitted effect of over 65% in size. In outline: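 Human CYP3A4 dealkylates Luciferin-PPXE to luciferin, which luciferase detection converts to light. Substrate was at its KM (25uM), buffer 200mM KPO4, reaction 60 min at RT.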
Chain of Cytochrome P450 3A4 (Homo sapiens) (P08684 whole entry, looked up): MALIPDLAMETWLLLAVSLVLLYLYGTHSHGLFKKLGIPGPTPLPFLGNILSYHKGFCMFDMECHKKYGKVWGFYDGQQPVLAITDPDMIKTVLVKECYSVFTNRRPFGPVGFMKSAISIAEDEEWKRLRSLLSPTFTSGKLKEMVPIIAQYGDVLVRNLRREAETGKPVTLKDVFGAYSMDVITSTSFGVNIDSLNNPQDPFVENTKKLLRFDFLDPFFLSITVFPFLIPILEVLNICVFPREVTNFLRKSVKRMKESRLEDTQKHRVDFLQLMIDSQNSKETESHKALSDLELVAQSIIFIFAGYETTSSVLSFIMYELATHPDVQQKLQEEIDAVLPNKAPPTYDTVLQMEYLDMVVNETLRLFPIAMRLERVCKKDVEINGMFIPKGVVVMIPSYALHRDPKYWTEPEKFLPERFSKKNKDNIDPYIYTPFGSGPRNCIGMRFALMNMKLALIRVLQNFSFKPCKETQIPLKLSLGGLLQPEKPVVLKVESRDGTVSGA
Experiment [9] addresses Cytochrome P450 2D6 (Homo sapiens) (UniProt P10635). Description: qHTS Assay for Inhibitors and Substrates of Cytochrome P450 2D6 (AID 891). Further: potency means the concentration at half of the fitted maximal effect; nearly all actives have a fitted effect of over 60% in size. In outline:
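Luminescent read-out of luciferin formed by 5 nM human CYP2D6 demethylating 30 uM Luciferin-ME EGE (Km level) over 60 min at room temperature after NADPH regeneration addition. Data normalized to full inhibition by 1.43 uM quinidine.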

Experiment [10] can be described thus: qHTS Assay for Lipid Storage Modulators (AID 1519; calls by dose curve). Conditions: Drosophila S3 cells, BODIPY lipid droplet/cell ratio, laser cytometry, cells loaded with oleic acid. In a few lines: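 Cells seeded at 5,000 per well were treated with compounds over a concentration series and loaded with oleic acid (400 uM, as added). Lipid droplet fluorescence (488 nm excitation, 500-530 nm channel) was read by laser-scanning cytometry and normalized to 20 uM Triacsin C.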

Experiment [11] concerns the target Ubiquitin carboxyl-terminal hydrolase 1 (Homo sapiens) (UniProt O94782). Description: Inhibitors of USP1/UAF1: Pilot qHTS (AID 504865).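 Further: rhodamine fluorescence freed from ubiquitin-rhodamine substrate followed over time; top concentration of the series differs between compounds; on the % scale 0 is the no-effect control and ±100 the full control effect; nearly all actives have a fitted effect of over 35% in size.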 In outline: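 USP1/UAF1 complex at 1 nM preincubated 15 min at room temperature with compound, then Ub-Rho substrate added at 150 nM final. Fluorescence (480/540 nm) read kinetically in 50 mM HEPES pH 7.8, 0.5 mM EDTA, 1 mM TCEP, 0.1 mg/ml BSA, 0.01% Tween-20.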

In experiment [12] the target is DNA dC->dU-editing enzyme APOBEC-3G (Homo sapiens) (UniProt Q9HC16). Description: qHTS for inhibitors of Vif-A3G interactions: Validation (AID 588379). Further: 0% is about no effect. In outline:
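Yellow fluorescence (Ex 488, Em 500-530) of Vif-coexpressing HeLa A3G-eYFP cells, scanned by Acumen cytometer, reports blocked A3G degradation. Cells plated at 700/well overnight at 37 deg C before compound addition, then a further overnight compound incubation at 37 deg C.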

Chain of 3',5'-cyclic-AMP phosphodiesterase 4B (Homo sapiens) (Q07343 whole entry, looked up): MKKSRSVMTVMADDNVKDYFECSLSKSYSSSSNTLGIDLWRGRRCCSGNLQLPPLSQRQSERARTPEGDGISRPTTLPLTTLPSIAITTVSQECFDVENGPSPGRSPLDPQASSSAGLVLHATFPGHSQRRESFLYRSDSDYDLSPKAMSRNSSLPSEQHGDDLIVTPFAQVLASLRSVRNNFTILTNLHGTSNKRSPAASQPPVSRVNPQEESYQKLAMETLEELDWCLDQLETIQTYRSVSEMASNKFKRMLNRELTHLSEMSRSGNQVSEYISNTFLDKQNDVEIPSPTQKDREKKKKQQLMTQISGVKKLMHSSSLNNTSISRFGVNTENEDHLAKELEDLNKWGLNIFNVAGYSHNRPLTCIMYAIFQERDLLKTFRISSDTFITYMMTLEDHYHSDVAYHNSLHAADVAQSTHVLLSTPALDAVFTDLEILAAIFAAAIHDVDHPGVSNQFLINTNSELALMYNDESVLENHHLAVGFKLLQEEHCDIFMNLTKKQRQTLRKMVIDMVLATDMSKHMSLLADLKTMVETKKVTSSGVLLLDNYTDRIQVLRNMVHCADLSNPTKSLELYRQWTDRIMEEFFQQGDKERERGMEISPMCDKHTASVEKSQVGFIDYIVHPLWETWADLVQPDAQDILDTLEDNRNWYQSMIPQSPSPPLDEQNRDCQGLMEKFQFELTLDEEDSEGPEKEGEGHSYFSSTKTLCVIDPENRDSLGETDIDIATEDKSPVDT
Chain of DNA dC->dU-editing enzyme APOBEC-3G (Homo sapiens) (Q9HC16 whole entry, looked up): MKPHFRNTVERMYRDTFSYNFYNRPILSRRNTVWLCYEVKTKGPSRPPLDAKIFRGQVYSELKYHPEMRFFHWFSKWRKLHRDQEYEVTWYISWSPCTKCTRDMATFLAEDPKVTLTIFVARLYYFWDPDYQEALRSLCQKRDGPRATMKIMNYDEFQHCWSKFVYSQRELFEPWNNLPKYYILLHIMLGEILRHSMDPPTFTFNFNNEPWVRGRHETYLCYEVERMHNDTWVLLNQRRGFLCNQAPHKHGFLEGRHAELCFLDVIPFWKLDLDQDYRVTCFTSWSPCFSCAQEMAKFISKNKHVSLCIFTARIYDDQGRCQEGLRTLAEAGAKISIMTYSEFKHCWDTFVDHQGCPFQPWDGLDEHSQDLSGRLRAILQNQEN
Chain of Ubiquitin carboxyl-terminal hydrolase 1 (Homo sapiens) (O94782 whole entry, looked up): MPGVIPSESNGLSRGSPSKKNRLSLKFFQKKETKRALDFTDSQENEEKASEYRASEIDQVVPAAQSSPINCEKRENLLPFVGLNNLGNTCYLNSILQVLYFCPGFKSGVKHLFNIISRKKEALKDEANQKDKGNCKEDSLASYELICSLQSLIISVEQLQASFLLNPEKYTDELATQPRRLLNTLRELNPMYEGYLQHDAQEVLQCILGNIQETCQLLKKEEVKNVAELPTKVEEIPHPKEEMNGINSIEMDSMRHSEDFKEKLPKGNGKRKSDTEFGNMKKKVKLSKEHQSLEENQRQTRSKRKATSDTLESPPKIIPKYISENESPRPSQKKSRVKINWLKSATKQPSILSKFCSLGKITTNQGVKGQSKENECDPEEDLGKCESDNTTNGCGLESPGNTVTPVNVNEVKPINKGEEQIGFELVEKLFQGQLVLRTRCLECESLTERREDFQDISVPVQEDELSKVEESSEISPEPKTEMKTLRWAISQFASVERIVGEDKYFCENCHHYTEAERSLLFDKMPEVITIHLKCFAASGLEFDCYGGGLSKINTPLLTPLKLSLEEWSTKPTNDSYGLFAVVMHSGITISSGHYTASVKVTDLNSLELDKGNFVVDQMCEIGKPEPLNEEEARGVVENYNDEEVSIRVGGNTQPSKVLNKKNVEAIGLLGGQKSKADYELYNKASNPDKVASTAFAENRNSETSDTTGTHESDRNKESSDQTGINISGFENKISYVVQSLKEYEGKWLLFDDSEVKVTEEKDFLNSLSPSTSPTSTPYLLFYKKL
Chain of Cytochrome P450 2D6 (Homo sapiens) (P10635 whole entry, looked up): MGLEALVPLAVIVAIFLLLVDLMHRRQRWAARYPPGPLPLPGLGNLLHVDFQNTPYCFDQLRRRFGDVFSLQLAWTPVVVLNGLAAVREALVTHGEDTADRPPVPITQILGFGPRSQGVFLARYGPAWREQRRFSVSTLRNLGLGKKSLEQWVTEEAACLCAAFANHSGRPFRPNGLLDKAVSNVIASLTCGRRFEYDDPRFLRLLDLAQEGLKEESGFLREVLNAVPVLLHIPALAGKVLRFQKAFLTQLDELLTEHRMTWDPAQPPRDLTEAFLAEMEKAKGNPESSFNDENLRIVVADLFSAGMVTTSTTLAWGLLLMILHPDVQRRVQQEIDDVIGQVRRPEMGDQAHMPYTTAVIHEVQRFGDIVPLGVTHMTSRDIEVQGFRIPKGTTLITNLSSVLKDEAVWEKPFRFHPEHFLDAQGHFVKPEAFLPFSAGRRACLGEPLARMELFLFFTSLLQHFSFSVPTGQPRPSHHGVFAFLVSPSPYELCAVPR

On to `COC(C/C=C/C=C/CC/C=C\CC(C)/C=C\C(=C/C(=O)O)CC(=O)O)/C(C)=C\C=C(/C)C(=O)O` (centres undefined), for which the activity change, negative = inhibition in experiment [1] is 8.89% [at 6.83 µM] (inactive); in experiment [2], -26.8% [at 3.88 µM] (inactive).

For `C=C1C([C@@H](O)C[C@H](C)C2O[C@@]3(CCCCO3)CC[C@H]2C)OC2CC[C@@]3(CC[C@@H](/C=C/[C@@H](C)C4CC(C)=C[C@]5(O4)O[C@H](C[C@@](C)(O)C(=O)O)CCC5O)O3)OC2[C@@H]1O` (some centres undefined), the results for the activity change, negative = inhibition in experiment [1] and in experiment [2] were 0.872% [at 4.99 µM] (inactive) and -21.6% [at 1.51 µM] (inactive), respectively.

Consider `CC(C)C[C@H](NC(=O)[C@H](Cc1ccccc1)NC(=O)CNC(=O)[C@H](CS)N(C(=O)[C@@H](N)Cc1ccc(O)cc1)C(C)(C)C)C(=O)N([C@H](C(=O)O)[C@H](C)O)C(C)(C)C` (HELM PEPTIDE1{Y.[CC(C)(C)N([C@@H](CS)C(=O)[*:2])[*:1]].G.F.L.[C[C@H](O)[C@@H](C(=O)O)N(C(C)(C)C)[*:1]]}$$$$V2.0), for which the results for the activity change, negative = inhibition in experiment [1] and in experiment [2] were 12.2% [at 6.83 µM] (inactive) and -10.6% [at 3.88 µM] (inactive), respectively.

As for `Nc1ncnc2c1ncn2[C@@H]1O[C@H](COP(=O)(O)CP(=O)(O)O)[C@@H](O)[C@H]1O`, the Potency result in [1] and in experiment [2] was “inactive” throughout.

As to `CC(C)[C@H](NC(=O)[C@H](CCC(=O)O)NC(=O)[C@H](Cc1ccccc1)NC(=O)[C@H](C)NC(=O)[C@@H](N)Cc1ccc(O)cc1)C(=O)N[C@H](C(=O)NCC(N)=O)C(C)C`, the activity change, negative = inhibition in [1] was 2.64% [at 6.83 µM] (inactive); in [2] it was -11.9% [at 3.88 µM] (inactive).

Consider `C[C@H](NC(=O)[C@@H](N)Cc1ccc(O)cc1)C(=O)N[C@@H](Cc1ccccc1)C(=O)N[C@@H](Cc1ccccc1)C(N)=O` (H-YAFF-NH2), for which the activity change, negative = inhibition in experiment [1] is 0.112% [at 6.83 µM] (inactive); in [2], -10.3% [at 3.88 µM] (inactive).

On to `NCCc1cccc(O)c1`, for which the Potency result in experiment [1] and in [2] was “inactive” throughout.

In the case of `C[C@]12N[C@@H](Cc3ccccc31)c1ccccc12`, the call in experiment [3], in [5] and in [6] was inactive. In addition, the Potency result in experiment [4], in [7], in experiment [8], in [11], in [12] and in [1] was “inactive” in each case. Moreover, the Potency result in experiment [2] is “inactive”. The Potency in experiment [9] is 79.4 nM (active) and 5.01 µM (active). Moreover, the activity change, negative = inhibition is 1.12% (inactive) and -0.257% (inactive) in experiment [10] (at 25.7 µM (top of the series)); 2.32% (inactive) and -0.0802% (inactive) in experiment [10] (at 57.5 µM (top of the series)). Also, the values for the max response in experiment [10] (measured here: cell count channel max response) and in experiment [10] (measured here: lipid channel max response) were 11.5% [middle of 4 runs] and 12.1% [middle of 4 runs], respectively.

The record behind these values is PubChem BioAssay (NCATS).
